From paper PMC5540273 (PLoS ONE, 2017)

How the values were obtained:
Conditions in all cases: concentration: 1 μM, replicates: in singlicate; n = 1
MAST1 = tested on: MAST1
MEK1 = tested on: T1, MEK1
T1 construct: gene MAP2K1

MEK2 = tested on: T2, MEK2
T2 construct: gene MAP2K2

MEK3 = tested on: T3, MEK3
T3 construct: gene MAP2K3

MEK4 = tested on: T4, MEK4
T4 construct: gene MAP2K4

MEK5 = tested on: T5, MEK5
T5 construct: gene MAP2K5

MEK6 = tested on: T6, MEK6
T6 construct: gene MAP2K6

MELK = tested on: MELK
MERTK = tested on: MERTK
MET = tested on: MET
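Note: KINOMEscan kinase panel screen.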

| Structure (SMILES) | %Inh (MAST1) | %Inh (MEK1) | %Inh (MEK2) | %Inh (MEK3) | %Inh (MEK4) | %Inh (MEK5) | %Inh (MEK6) | %Inh (MELK) | %Inh (MERTK) | %Inh (MET) |
| --- | --- | --- | --- | --- | --- | --- | --- | --- | --- | --- |
| Nc1cccc(-c2ccc3c(N)n[nH]c3c2)n1 [GSK2192730] | 0% | 3% | 22% | 3% | 1% | 31% | 18% | 0% | 0% | 0% |
| CS(=O)(=O)Cc1ccc(Nc2nccc(-c3c(-c4cccc(NC(=O)C5CCCCC5)c4)nn4ncccc34)n2)cc1 [GSK350559] | 39% | 32% | 19% | 42% | 16% | 98.3% | 0% | 0% | 12% | 10% |
| O=c1cc(N2CCOCC2)nc2n(Cc3ccccc3F)ccn12 [GSK2297428] | 0% | 0% | 0% | 0% | 0% | 0% | 0% | 0% | 42% | 0% |
| CNc1nc(-c2ccc3c(N)n[nH]c3c2)cc(N2C[C@@H](C(=O)NC3CCCCC3)OC[C@H]2C)n1 [GSK2375584] | 0% | 8% | 11% | 0% | 11% | 14% | 0% | 57% | 2% | 0% |
| COc1ccc(Nc2nccc(-c3ccc(NC(=O)c4cc5cc(F)ccc5[nH]4)cc3)n2)cc1 [GSK1229496] | 0% | 0% | 0% | 20% | 0% | 6% | 0% | 0% | 18% | 0% |
| COc1ccc2cc(-c3nc(-c4ccccc4C(C)C)[nH]c3-c3ccncc3)ccc2c1 [SB-660566] | 2% | 0% | 0% | 0% | 65% | 11% | 45% | 26% | 33% | 0% |
| CCn1c(-c2ccccc2)nc2cnccc21 [SB-733416] | 0% | 0% | 0% | 0% | 25% | 37% | 0% | 0% | 24% | 0% |
| Cn1cncc1-c1cc2c(Nc3ccc(OCc4ccccc4)cc3)ncnc2cn1 [GW281179] | 0% | 11% | 5% | 0% | 24% | 99.2% | 0% | 0% | 0% | 0% |
| COc1cccc(CNC(=O)NC2CCN(c3ccnc(Nc4ccc(F)cc4)n3)C2)c1 (centres unmarked) [GSK1379723] | 6% | 10% | 0% | 0% | 36% | 53% | 0% | 0% | 26% | 0% |
| Cc1nccc(-c2c(-c3ccc(F)cc3)ncn2CCCN2CCOCC2)n1.Cl [SB-282975] | 71% | 1% | 33% | 2% | 9% | 19% | 0% | 19% | 24% | 0% |
| CC(=O)c1c(C)c2cnc(Nc3ccn(C)n3)nc2n(C2CCCC2)c1=O | 0% | 0% | 0% | 13% | 0% | 0% | 4% | 1% | 0% | 0% |
| Cn1cnc2c(N)ncnc21 [SKF-97623] | 44% | 0% | 0% | 13% | 0% | 23% | 0% | 0% | 16% | 2% |
| Cc1ccccc1Cn1ccn2c(=O)cc(N3CCOCC3)nc12 [GSK2269905] | 0% | 0% | 0% | 0% | 27% | 13% | 0% | 0% | 25% | 0% |
| CN1c2ccc(-c3ccc(C(N)=O)cc3)cc2-c2[nH]ncc2S1(=O)=O | 0% | 41% | 17% | 16% | 0% | 24% | 0% | 10% | 46% | 14% |
| Cn1cncc1C(=O)NC1CCN(c2ccnc(Nc3ccc(F)cc3)n2)C1 (centres unmarked) [GSK1379717] | 0% | 0% | 0% | 11% | 28% | 3% | 0% | 0% | 5% | 0% |
| Cc1ccc(NC(=O)Nc2ccc(Cl)c(C(F)(F)F)c2)cc1-c1ccc(C(=O)Nc2ccncc2)cc1 [GSK1398470] | 0% | 0% | 0% | 0% | 24% | 29% | 0% | 13% | 0% | 13% |
| COc1ccc(Nc2nccc(NCCNC(=O)Nc3cc(C)ccc3C)n2)cc1 [GSK1379899] | 0% | 0% | 0% | 0% | 0% | 66% | 0% | 0% | 11% | 0% |
